Pf growth 48h: inhibits P. falciparum growth in the first generation, 48 h. P. falciparum luciferase growth in erythrocytes, 48 h. Potency, µM (doses to about 28.7 µM), for the others: top-dose activity change, negative = inhibition, hits mostly inhibitors. 5.9% of 310,000 active; also: potency is read from the fitted curve at half-maximal effect
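Luciferase-expressing P. falciparum in infected erythrocytes (2% hematocrit, 0.1% parasitemia final) in RPMI 1640/0.5% Albumax were exposed to compound for 48 hours at 37 C, 5% CO2; growth read as luminescence.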
FBPA Giardia inh: blocks Giardia fructose-bisphosphate aldolase activity | purified Giardia FBPA | Potency, µM (titrated, usually from 59.6 µM), for the others: at the top dose activity, negative = inhibition, actives largely listed as inhibitors | 0.71% of 290,000 active | AID 2451 | A8B2U2; also: potency is read from the fitted curve at half-maximal effect; nearly all actives have a fitted effect of over 55% in size
Target sequence (A8B2U2 whole entry, looked up): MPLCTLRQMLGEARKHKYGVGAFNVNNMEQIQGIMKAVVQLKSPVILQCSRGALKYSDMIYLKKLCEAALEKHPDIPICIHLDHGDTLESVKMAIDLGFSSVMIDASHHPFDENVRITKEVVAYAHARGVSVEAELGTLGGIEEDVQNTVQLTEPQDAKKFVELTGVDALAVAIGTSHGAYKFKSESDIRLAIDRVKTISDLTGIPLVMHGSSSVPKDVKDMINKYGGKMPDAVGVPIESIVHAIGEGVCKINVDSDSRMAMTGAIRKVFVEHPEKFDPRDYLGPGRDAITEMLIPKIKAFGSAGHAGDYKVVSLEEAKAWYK
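Giardia FBPA (40 nM reagent) was preincubated 10 min at RT with compound (up to 57.5 uM final), then substrate plus GAPDH/TPI/NAD/arsenate coupling system with diaphorase/resazurin was added; resorufin fluorescence (525/598 nm) was read after 20 min.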
Pf growth 96h: P. falciparum growth inhibition at 96 hours. P. falciparum luciferase reporter growth, 96 h. Potency, µM (doses to about 28.7 µM), inactives show at the highest dose activity change, negative = inhibition, hits mostly inhibitors. 6.9% of 320,000 active. AID 504834; also: potency is read from the fitted curve at half-maximal effect
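P. falciparum expressing integrated firefly luciferase grown in erythrocytes (2% hematocrit, 0.05% parasitemia final) with compounds for 96 hours at 37 C, 5% CO2. Growth inhibition read as loss of luminescence after adding luciferase detection reagent.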
Sm TGR inh: S. mansoni TGR enzyme inhibition; Q962Y6; purified TGR, DTNB reduction, TNB absorbance 405 nm; Potency, µM (doses to about 114 µM), for inactives: at the highest dose activity change, negative = inhibition, usual class: inhibitors; 3% of 360,000 active; AID 485364; also: potency is read from the fitted curve at half-maximal effect; nearly all actives have a fitted effect of over 60% in size
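TGR 20 nM + NADPH 100 uM (dispensed conc.), cpd preinc 15 min RT; start with NADPH (500 uM addition) then DTNB (15 mM addition). Kinetic TNB absorbance, 405 nm filter. Four-parameter Hill fit across titration.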
HCMV inh: human cytomegalovirus inhibition; activity change, negative = inhibition, % at 57.5 µM; HFF cells, HCMV-luciferase reporter, 72 h; active compounds read low; 4.5% of 410,000 active; AID 1259415; in the data active = activity change below about -60%; inconclusive = no clear call, values can overlap the other calls; inactive = above about -39%
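Inhibition of viral replication was scored as loss of reporter luminescence in HFFs infected with HCMV-luciferase (MOI 1 PFU/cell) for 72 h; compounds tested at 2 doses, normalized to buffer and Salinomycin controls.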
The depositor's hits bear a star; ? = inconclusive; . = no result shown; [ ] = remark or other dose. Rows were chosen to be rich in hits. Some 14% of all compounds tested hit in one or more screens of this group. Unless noted, calls follow the shape of the dose curve; as a rule, active = well fitted curve in the direction sought with a large enough effect; inconclusive = small, poorly fitted or top-dose-only effect, or another doubt; inactive = no such curve, though single readings can be large; an effect the other way counts as inactive or inconclusive. % is scaled to controls: 0 for no effect and ±100 for the full control effect.

SMILES	Pf growth 48h	FBPA Giardia inh	Pf growth 96h	Sm TGR inh	HCMV inh
Cc1ccc(-c2c(C3C4C=CCCC4(C)C(=O)N3Cc3ccccc3)ccc3ccccc23)cc1 (centres undefined)	.	-6.4%	.	.	.
COc1ccc([C@@]2(C(C)C)ON(c3ccccc3C(F)(F)F)C2=O)cc1	0.329µM*	.	0.294µM*	7.0%	?
C=CCn1c(=N)n(CC(=O)c2cccc([N+](=O)[O-])c2)c2ccccc21	?	-9.4%	?	.	-7.4
Cc1cc(S(=O)(=O)NCC(c2ccc3c(c2)OCO3)N2CCOCC2)ccc1F (centres undefined)	?	.	14.7µM*	2.9%	-63.7*
CCN1/C(=C/C=C/c2sc3ccccc3[n+]2CC)Sc2ccccc21	0.329µM*	.	0.147µM*	-22.5%	.
NC(COCc1ccccc1)c1csc(Nc2ccccn2)n1 (centres undefined)	.	.	.	.	15.2
Cc1ccc(S(=O)(=O)NC2c3cccc4cccc(c34)C2Sc2nc(C)cc(C)n2)cc1 (centres undefined)	10.4µM*	-1.1%	8.28µM*	-7.5%	1.4
CCOC(=O)c1nnn(-c2nonc2N)c1-c1ccc(OCC)cc1	13.1µM*	-6.7%	?	-5.9%	-28.8
COc1ccccc1N(C(=O)Cn1nnc(-c2ccc(C)o2)n1)C(C(=O)NC1CCCC1)c1ccncc1 (centres undefined)	?	4.6%	?	-4.7%	38.7
Cc1ccccc1NC(=S)NC(NC(=O)c1ccccc1C)C(Cl)(Cl)Cl (centres undefined)	?	2.0%	2.62µM*	1.1%	?
CCOC(=O)N1CCC(Nc2ncnc3c2cnn3-c2ccc(C)cc2C)CC1	0.0%	5.4%	-28.0%	-0.7%	-92.7*
CC(C)CC1NC(=O)N(CC(=O)Nc2cc(S(=O)(=O)N3CCOCC3)ccc2Cl)C1=O (centres undefined)	.	.	.	.	-3.6
COC(=O)C1=C(C(=O)OC)[C@@H]2Nc3ccccc3[C@@]23C[C@@H](C(=O)OC)N(S(=O)(=O)c2cccs2)C3=N1	.	6.5%[12.9 µM]	.	.	.
CC1COCC(C)N1C(=O)c1cccnc1 (centres undefined)	.	.	.	.	-6.9
CC1CCN(CCc2nc3cc(NC(=O)COc4ccc(Cl)cc4)ccc3n2C)CC1	?	.	3.29µM*	2.6%	?
Cc1ccc(NC(=O)N2CCN(C)c3ncccc32)cc1C	.	.	.	-1.5%	0.7
COc1ccc(C2=CN(Cc3ccccc3)CCC2=O)cc1	.	.	.	.	26.8
O=C(NCc1ccccn1)Nc1cc(Cl)cc(Cl)c1	?	9.3%	125.6%	92.8%	-24.1
Cc1ccc(OCC(=O)Nc2ccc3c(c2)nc(CCN2CCC(C)CC2)n3C)cc1	?	-7.2%	?	-0.1%	-70.3*
O=C(Nc1ccccc1[N+](=O)[O-])c1cccnc1Cl	9.0%	0.7%	17.7%	-0.3%	-26.0
Cc1cccc(C(=O)Oc2cccc3c(O)cccc23)c1	?	-7.3%	?	?	-28.5
COc1ccc(N(C)C(=S)Oc2ccc(C(=O)Nc3ccccc3)cc2)cc1	?	9.3%	?	0.4%	.
C=C1C(=O)C2=CC1CCC(=O)C1(C)CCC(OC(C)=O)C(C)(C)C1CC2O (centres undefined)	.	.	.	.	-98.6*
CCCn1c(CCC(=O)O)nc2cc(S(=O)(=O)N3CCCC3)ccc21	-4.1%	3.1%	-12.8%	-5.1%	-10.9
CCCSc1n[nH]c(NC(C)=O)n1	.	-13.1%	28.0%	0.0%	30.0
SMILES	Pf growth 48h	FBPA Giardia inh	Pf growth 96h	Sm TGR inh	HCMV inh
Cc1nnc(SCC(=O)Nc2cccc(Br)c2)s1	-23.1%	.	?	0.0%	-21.2
Cn1c(CNC(=O)c2ccc3c(c2)OCO3)nnc1SCC(=O)Nc1ccc(F)cc1F	6.9%	0.4%	-10.1%	-1.8%	-11.8
COCC(C)NC(=S)Nc1ccccc1[N+](=O)[O-] (centres undefined)	30.8%	-1.4%	19.5%	39.8µM*	21.9
CCOc1cccc(C(=O)N(Cc2ccc(CC)cc2)C2CCS(=O)(=O)C2)c1 (centres undefined)	.	.	.	3.9%	24.8
CCOC(=O)c1c(C)[nH]c(C)c1C(=O)CSc1nnc(-c2ccco2)n1Cc1ccccc1	7.38µM*	-3.7%	14.7µM*	-8.0%	17.3
Cn1nc(C(=O)N2CCN(c3ccccc3F)CC2)c2c1-c1ccccc1S(=O)(=O)C2	-8.8%	-15.4%	3.8%	6.8%	-21.0
COCCOC(=O)C1=C(C)N(c2ccccc2)C(=S)NC1c1ccccc1C(F)(F)F (centres undefined)	-20.4%	-5.2%	?	0.5%	?
O=C1C2C(c3ccccc3)(C(=O)N1c1ccc(Cl)cc1)C2(c1ccccc1)c1ccccc1 (centres undefined)	4.15µM*	-2.0%	?	-12.7%	-25.3
O=C(c1ccc(S(=O)(=O)Cc2cc(F)ccc2F)c([N+](=O)[O-])c1)N1CCCCC1	14.7µM*	-3.8%	71.5%	8.91µM*	?
Cc1cc2n(n1)SC(Nc1cccc3ccccc13)N2 (centres undefined)	77.0%	-6.9%	167.4%	?	-12.2
CCCCCCCCN1CC(Cc2cc3ccccc3c3ccccc23)N(c2ccccc2)c2ccccc2C1=O (centres undefined)	.	.	.	.	1.9
Cn1cc(C(=O)C(F)(F)F)c2ccccc21	-4.9%	3.5%	44.5%	16.7%	66.9
CCCn1c(=O)c(C(=O)Nc2ccccc2C)c(O)c2ccccc21	61.8%	?	3.8%	44.7µM*	89.6
COCCNC(=O)c1c(N)n(CCCn2ccnc2)c2nc3ccccc3nc12	7.38µM*	-17.9%	?	-5.7%	9.9
CC(C)C1=CC2=CC[C@@H]3[C@@](C)(C(=O)O)CCC[C@]3(C)C2CC1 (some centres undefined)	.	-5.1%	.	.	.
CCOc1ccc(NC(=O)CN(C)C(=O)c2sc3ccccc3c2Cl)cc1OCC	-5.8%	.	-0.4%	-1.9%	-13.4
N#CC1=C(N)OC2=C(CCC/C2=C/c2ccoc2)C1c1ccoc1 (centres undefined)	25.7%	-5.1%	20.9%	17.8µM*	.
CC(=O)c1ccc(C(=O)N(CCCN(C)C)c2nc3c(C)c(C)ccc3s2)cc1	.	.	.	-16.7%	-4.3
CC1CC(C)CN(C(=O)COC(=O)CCCN2C(=O)c3cccc4cccc(c34)C2=O)C1 (centres undefined)	-6.6%	.	6.3%	2.0%	-8.0
Cc1cc(OCC(=O)Nc2ccc(S(=O)(=O)N3CCN(C)CC3)cc2)ccc1Cl	4.15µM*	-1.4%	11.7µM*	-8.6%	-13.0
O=C(NC(=S)Nc1ccc(CN2CCOCC2)cc1)c1ccco1	146.5%	-10.4%	93.1%	31.6µM*	51.6
